This is an account of results in PubChem BioAssay.

Assay [1] is described as follows: compounds binding Alexa647 anti-His antibody – biochemical, small-molecule microarray, 635 nm fluorescence, artefact control for SMM control protein annotation, primary screen (AID 1128).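 Also: score merges feature fluorescence with signal-to-noise for each printed compound spot.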 As to conditions: higher = more signal.
The test system of assay [2] is Human papillomavirus type 1a E7 protein (residues 1-88). Briefly: HPV1a E7 small-molecule binders, primary screen, biochemical, small-molecule microarray, residues 1-88, 635 nm (AID 1129). As to conditions: small-molecule microarray binding, fluorescence 635 nm; higher = more signal.
The target in assay [3] is Focal adhesion kinase 1 (Homo sapiens) (UniProt Q05397). Briefly: PTK2 protein binding on printed compound slides – biochemical, small-molecule microarray, 635/667 nm fluorescence, BSA, DTT, primary screen (AID 1130).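 Also: composite of spot emission at 667 nm and signal to noise over triplicate slides.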 As to conditions: 635 nm fluorescence, higher = more signal.
Assay [4] relates to Fibrinogen (Alexa647-labelled). The experiment in a line: Alexa647-fibrinogen binding to printed small molecules – biochemical, small-molecule microarray, 635/667 nm fluorescence, artefact control for SMM control-protein annotation, profiling panel (AID 1131).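 Also: z-score merges 667 nm fluorescence with per-spot signal-to-noise over triplicate slides.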 Conditions: fibrinogen-A647 binding fluorescence, higher = more signal.
The target in assay [5] is Follistatin (Homo sapiens) (UniProt P19883). The experiment in a line: FST protein binding to printed compounds – biochemical, small-molecule microarray, 635/667 nm fluorescence, primary screen (AID 1132). Conditions: 635 nm fluorescence, higher = more signal.
The target of assay [6] is Fibroblast growth factor 2 (Homo sapiens) (UniProt P09038). Briefly: basic fibroblast growth factor binding to printed compounds – biochemical, small-molecule microarray, 635/667 nm fluorescence, primary screen (AID 1133). As to conditions: FGF2, fluorescence 635/667, higher = more signal.
Assay [7] is described as follows: JC-1 mitochondrial potential readout, lung cancer cells – cell-based, A549, JC-1 fluorescence, basal, 24 h, 100 nL, profiling panel (AID 1138).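 Also: A549 lung adenocarcinoma cells under basal conditions with no added stimulus; test concentration not given here.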 Conditions: higher = more signal.
The test system of a further assay is Lefty1. Briefly: Lefty1 protein binding to printed compounds – biochemical, small-molecule microarray, 635/667 nm fluorescence, primary screen (AID 1139). As to conditions: fluorescence 635/667, higher = more signal.
Assay [8] has as its system wheat germ agglutinin (Triticum aestivum), Alexa647-labelled. Briefly: Alexa647-WGA lectin binding to printed small molecules – biochemical, small-molecule microarray, 635/667 nm fluorescence, artefact control for SMM control-protein annotation, profiling panel (AID 1140).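 Also: score merges 667 nm feature emission with signal to noise over triplicate slides.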 As to conditions: WGA-A647 binding, 635 nm fluorescence, higher = more signal.
For assay [9], the target named is Luciferin 4-monooxygenase (Photinus pyralis) (UniProt P08659). Briefly: inhibition of purified Photinus pyralis luciferase – biochemical, luminescence, purified enzyme, 2006 set, primary screen (AID 1141).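 Also: cell-free assay with purified firefly luciferase at 100 ng per well in PBS; test concentration not given here.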 As to conditions: purified firefly luciferase, SteadyGlo luminescence, 30 min; higher = more signal, called active from +8 up or from −8 down.

SMILES strings stand for the structures. Active and inactive are the calls of the source.

Luciferin 4-monooxygenase (Photinus pyralis), sequence (P08659 whole entry, looked up): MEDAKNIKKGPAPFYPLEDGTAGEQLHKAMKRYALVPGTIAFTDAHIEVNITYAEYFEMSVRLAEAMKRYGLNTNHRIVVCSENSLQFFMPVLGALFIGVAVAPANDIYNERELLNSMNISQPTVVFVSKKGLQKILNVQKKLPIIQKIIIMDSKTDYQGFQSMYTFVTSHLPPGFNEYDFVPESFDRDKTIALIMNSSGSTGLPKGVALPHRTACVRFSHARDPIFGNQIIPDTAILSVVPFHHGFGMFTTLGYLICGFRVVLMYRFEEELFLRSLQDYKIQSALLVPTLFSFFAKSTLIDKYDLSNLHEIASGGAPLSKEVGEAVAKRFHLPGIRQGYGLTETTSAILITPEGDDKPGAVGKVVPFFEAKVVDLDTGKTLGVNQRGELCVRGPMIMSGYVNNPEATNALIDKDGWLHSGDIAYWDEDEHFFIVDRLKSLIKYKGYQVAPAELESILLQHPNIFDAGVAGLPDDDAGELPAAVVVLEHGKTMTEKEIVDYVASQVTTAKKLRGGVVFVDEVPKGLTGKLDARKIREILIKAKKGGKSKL
Follistatin (Homo sapiens), sequence (P19883 whole entry, looked up): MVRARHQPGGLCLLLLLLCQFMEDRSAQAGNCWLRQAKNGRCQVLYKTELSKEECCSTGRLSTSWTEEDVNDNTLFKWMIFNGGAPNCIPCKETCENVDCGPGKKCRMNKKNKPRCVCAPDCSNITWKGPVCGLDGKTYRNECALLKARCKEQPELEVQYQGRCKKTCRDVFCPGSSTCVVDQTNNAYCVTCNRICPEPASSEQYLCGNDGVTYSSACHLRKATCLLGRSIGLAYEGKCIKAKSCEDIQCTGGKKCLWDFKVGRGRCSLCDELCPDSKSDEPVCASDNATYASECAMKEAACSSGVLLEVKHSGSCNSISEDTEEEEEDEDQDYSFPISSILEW
Focal adhesion kinase 1 (Homo sapiens), sequence (Q05397 whole entry, looked up): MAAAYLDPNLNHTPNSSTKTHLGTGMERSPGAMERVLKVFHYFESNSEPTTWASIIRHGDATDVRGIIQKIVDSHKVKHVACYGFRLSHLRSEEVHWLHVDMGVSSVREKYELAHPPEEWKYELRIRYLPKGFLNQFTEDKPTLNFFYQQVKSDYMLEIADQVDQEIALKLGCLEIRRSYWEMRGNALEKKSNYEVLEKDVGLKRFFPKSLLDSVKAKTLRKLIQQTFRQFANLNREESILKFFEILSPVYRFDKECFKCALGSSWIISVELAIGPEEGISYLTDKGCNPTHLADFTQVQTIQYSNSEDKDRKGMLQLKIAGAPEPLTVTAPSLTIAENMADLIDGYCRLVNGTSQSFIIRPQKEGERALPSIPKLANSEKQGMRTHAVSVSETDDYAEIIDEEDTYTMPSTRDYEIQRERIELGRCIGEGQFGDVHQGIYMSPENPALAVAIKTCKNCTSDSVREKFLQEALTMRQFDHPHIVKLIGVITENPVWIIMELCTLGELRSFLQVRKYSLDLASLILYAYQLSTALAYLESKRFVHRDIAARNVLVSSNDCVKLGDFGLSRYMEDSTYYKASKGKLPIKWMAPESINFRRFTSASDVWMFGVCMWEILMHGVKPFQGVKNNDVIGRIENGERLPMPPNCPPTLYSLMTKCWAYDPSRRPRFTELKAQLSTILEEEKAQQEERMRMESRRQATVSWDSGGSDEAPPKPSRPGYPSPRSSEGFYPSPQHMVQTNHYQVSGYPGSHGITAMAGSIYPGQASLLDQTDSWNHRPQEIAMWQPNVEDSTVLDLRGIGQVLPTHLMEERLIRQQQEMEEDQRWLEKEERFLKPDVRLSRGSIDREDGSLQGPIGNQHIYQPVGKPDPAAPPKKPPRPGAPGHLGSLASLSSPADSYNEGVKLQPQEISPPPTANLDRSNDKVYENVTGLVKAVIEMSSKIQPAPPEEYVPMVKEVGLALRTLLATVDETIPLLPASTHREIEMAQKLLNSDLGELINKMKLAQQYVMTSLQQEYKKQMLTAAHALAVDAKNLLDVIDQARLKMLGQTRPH
Fibroblast growth factor 2 (Homo sapiens), sequence (P09038 whole entry, looked up): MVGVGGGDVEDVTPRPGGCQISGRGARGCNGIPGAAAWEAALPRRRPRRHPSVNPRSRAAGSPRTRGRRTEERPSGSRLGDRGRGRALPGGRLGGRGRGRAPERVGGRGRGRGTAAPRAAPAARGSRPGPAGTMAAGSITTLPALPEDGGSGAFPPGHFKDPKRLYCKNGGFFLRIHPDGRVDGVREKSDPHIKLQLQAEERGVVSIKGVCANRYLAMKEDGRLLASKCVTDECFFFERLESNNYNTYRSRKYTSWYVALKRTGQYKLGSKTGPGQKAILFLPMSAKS

Take `[N-]=[N+]=Nc1ccccc1C[C@]1(C(=O)N2CCCCC2)COC(c2ccc(OCCCO)cc2)=N1`: the composite z-score is 1.33 in assay [1]; 1.15 in assay [2]; 0.65 in assay [3]; 1.01 in assay [4]; 0.601 in assay [5]; -0.0446 in [6]. Besides, the values for the composite z-score (in the assay on Lefty1; in assay [8]) were 0.308 and 0.523, respectively. Moreover, the z-score in [7] was 0.124; in [9] it was -6.97 (inactive).

For `COCCOC(=O)N1C(=O)[C@@]2(c3cc(C#Cc4ccc(OC)cc4)ccc31)[C@H](c1ccc(O)cc1)N1[C@H](c3ccccc3)[C@H](c3ccccc3)OC(=O)[C@H]1[C@@H]2C(=O)Nc1nc2ccccc2s1`, the composite z-score was 0.513 in assay [1]; 1.19 in assay [2]; -0.0177 in assay [3]; 0.939 in assay [4]; 1.26 in assay [5]; 0.499 in assay [6]. In addition, the composite z-score is 0.617 with Lefty1 and 0.649 in assay [8]. Moreover, the z-score in assay [7] was -2.06; in assay [9], -0.894 (inactive).

As for `COc1ccc(CCNC(=O)[C@@]2(C)c3ccccc3C(=O)N(c3ccc(C)cn3)[C@H]2c2ccc(CO)cc2)cc1`, the composite z-score in [1] was -0.463; in assay [2], -0.0172; in assay [3], -0.284; in assay [4], -1.95; in assay [5] it was -0.298; in assay [6], -1.09. For the same compound, the composite z-score is -0.601 with Lefty1 and -0.902 in [8]. The z-score in [7] is 0.14; in assay [9], 1.14 (inactive).

With `CCOc1cc(C(O)C2C=CC3C(=O)N(c4ccccc4)C(=O)C3N2Nc2ccc(C(C)C)cc2)ccc1O` (stereo not given), the composite z-score in assay [1] worked out at 1.72; in assay [2] it was 1.23; in assay [3] it was 0.543; in assay [4], 0.963; in [5] it was 1.03; in assay [6], 0.0704. Further, the figures for the composite z-score (with Lefty1; in assay [8]) were 0.135 and 1.3, respectively. The z-score in assay [7] is 0.898; in assay [9] it was 0.12 (inactive).

In the case of `C=C(CCCC)C(=O)CC[C@@H](OC(C)=O)c1ccc(CO)o1`, the composite z-score in [1] was 0.184; in assay [2], -0.261; in [3] it was -0.437; in assay [4] it was 0.513; in assay [5], 1.36; in [6] it was 1.8. The figures for the composite z-score (with Lefty1; in assay [8]) were 1.64 and 0.201, respectively. Further, the z-score in assay [7] was -0.683; in assay [9], -1.3 (inactive).

As for `COC(=O)[C@@]1(Cc2ccc(F)cc2)[C@H]2c3cc(C(=O)N(C)C)n(Cc4cc(C)n(C)n4)c3C[C@H]2CN1C(=O)c1ccccc1`, the composite z-score was 2.76 in [1]; 1.2 in [2]; 0.646 in assay [3]; 0.795 in [4]; 0.577 in assay [5]; -0.237 in assay [6]. The composite z-score in the assay on Lefty1 is -0.574; in assay [8] it was 0.537. Moreover, the z-score in assay [7] was -0.013; in assay [9], 0.272 (inactive).

As to `[N-]=[N+]=NCc1ccccc1[C@H]1OC(c2ccc(OCCCO)cc2)=N[C@@]1(Cc1ccccc1)C(=O)N1CCCCC1`, the composite z-score worked out at 0.777 in assay [1]; 1.23 in assay [2]; 0.795 in assay [3]; 1 in assay [4]; 1.45 in assay [5]; 1.52 in assay [6]. Besides, the figures for the composite z-score (with Lefty1; in [8]) were 0.944 and 0.834, respectively. For the same compound, the z-score was 0.779 in assay [7] and 0.486 (inactive) in assay [9].

Consider `C=C(CCCC)C(=O)CC[C@H](OC(=O)c1cccnc1)c1ccc(OCCO)cc1`, for which the composite z-score is 0.631 in assay [1]; 0.474 in [2]; 0.819 in assay [3]; 0.0895 in assay [4]; 0.131 in assay [5]; 0.476 in assay [6]. Also, the composite z-score in the assay on Lefty1 was -0.205; in assay [8], 0.955. The z-score in assay [7] was 1.15; in assay [9], -1.91 (inactive).

For the compound `CN1CCC(CCCO)=CC1c1cccs1` (stereo not given), the composite z-score was -0.321 in assay [1]; -0.902 in [2]; -0.698 in assay [3]; 0.0141 in [4]; -0.0163 in assay [5]; 0.184 in assay [6]. For the same compound, the composite z-score with Lefty1 is 0.118; in assay [8] it was -0.485. The z-score was 0.391 in [7] and 0.0421 (inactive) in [9].

As for `COc1ccc([Si](C)(C)[C@@H]2[C@@H](CCn3cc(CCO)nn3)O[C@]3(C(=O)N(Cc4cccc(N5C(=O)c6cccc7cccc5c67)c4)c4ccccc43)[C@H]2C)cc1`, the composite z-score is 1.18 in [1]; 1.16 in assay [2]; 0.321 in [3]; 0.556 in assay [4]; 1.16 in assay [5]; 0.672 in assay [6]. Moreover, the composite z-score stood at 1.23 in the assay on Lefty1 and 0.509 in assay [8]. For the same compound, the results for the z-score in assay [7] and in assay [9] were -1.1 and 0.178 (inactive), respectively.

On to `C=CC[C@]12N=C(c3ccc(OCCCO)cc3)O[C@H]1c1ccccc1N(CCS(=O)(=O)c1ccccc1)C2=O`, for which the composite z-score was 1.66 in assay [1]; 1.23 in assay [2]; 0.472 in assay [3]; 0.971 in [4]; 1.15 in [5]; 1.38 in assay [6]. The composite z-score came out at 1.05 in the assay with Lefty1 and 0.97 in assay [8]. Besides, the z-score in assay [7] was 0.337; in [9], -12.4 (active).

As to `COC(=O)c1c(CC[C@@H](CO)NC(=O)N[C@@H](Cc2ccccc2)Cn2cc(-c3ccccn3)nn2)oc(C(=O)N2CCOCC2)c1C(=O)OC`, the composite z-score in assay [1] was -0.241; in [2] it was -0.341; in [3], 0.384; in [4], -0.405; in [5], 0.57; in assay [6] it was -0.129. In addition, the composite z-score in the assay with Lefty1 was 0.795; in assay [8], 0. Also, the figures for the z-score in assay [7] and in assay [9] were -0.187 and 1.1 (inactive), respectively.

As to `O=C(NCCN1CCOCC1)[C@@H]1c2ccccc2C(=O)N(Cc2cc(C(F)(F)F)cc(C(F)(F)F)c2)[C@H]1c1ccc(CO)cc1`, the composite z-score in assay [1] is 0.537; in [2], -0.137; in [3], 0.31; in assay [4], -0.487; in assay [5] it was -0.48; in assay [6], -0.879. The composite z-score with Lefty1 is -0.75; in assay [8], 0.4. Further, the z-score in assay [7] was 2.57; in [9], -0.372 (inactive).
